Source: PubChem BioAssay
HIF-2a block = HIF-2a inhibition. 786-0 RCC cells HIF-2a reporter, luciferase luminescence, overnight. inhibition, % at 18.8 µM. AID 624352. 360,000 tested, 0.72% active;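 active = inhibition of the luminescence signal of 40% or more relative to plate controls, in a single-dose primary screen at 18.75 µM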
Peg3 promoter = reduces Peg3 promoter-driven luciferase expression in HeLa. HeLa PEG-Prom luciferase reporter, luminescence, overnight. inhibition, % at 20 µM. 360,000 tested, 1.7% active. AID 588405;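 active = inhibition of at least 50% at 20 µM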
KKLEB cytotox = CF airway cell cytotoxicity counter-screen; KKLEB CF airway cells viability, ATPlite luminescence, overnight; active compounds read low; cells stimulated with P. aeruginosa culture filtrate; activity change (cytotoxicity), % at 5 µM; 360,000 tested, 0.36% active; AID 602141;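 active = corrected activity change at or below -50% at 5 µM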
TROY signal inh = blocks TROY-dependent signaling in reporter cells. AID 1347056. 360,000 tested, 0.98% active. inhibition, % at 10 µM. Q293 LMP1-TROYcd NF-kB luciferase reporter, 4 h;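 active = compounds whose plate-normalised and pattern-corrected inhibition of the luciferase reporter signal at the single screening dose is 50% or more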
CF NFkB block = blocks PAF-induced NF-kB reporter in cystic fibrosis cells. KKLEB NF-kB-GFP reporter, GFP fluorescence overnight. inhibition, % at 5 µM. 360,000 tested, 0.86% active. AID 588850;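 active = at least 50% inhibition at 5 µM, scaled per plate between neutral and stimulator controls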;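 also: PAF is a Pseudomonas aeruginosa culture filtrate used as stimulus; plate controls were PAF-stimulated DMSO wells for no effect and unstimulated DMSO wells for full effect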
TWEAK Fn14 block = inhibitors of TWEAK-Fn14 interaction signaling | TWEAK-stimulated Fn14 reporter cells, luciferase luminescence, 8 h | inhibition, % at 10 µM | 360,000 tested, 2% active; in the data active = inhibition above about 50%
The depositor's hits bear a star; nt = no result shown. This is a sample that favours compounds with a hit; in the whole collection about 4% have one here.

SMILES | HIF-2a block | Peg3 promoter | KKLEB cytotox | TROY signal inh | CF NFkB block | TWEAK Fn14 block
COc1ccccc1/C=C/C=N/n1c(C2CCCCC2)n[nH]c1=S | -166 | -156 | 11 | 69* | 1 | 34
Clc1ccc(/C=C/c2nc3ccccc3[nH]2)c(Cl)c1 | -93 | -83 | -76* | 48 | -18 | 64*
Cc1ccnc(NS(=O)(=O)c2ccc(NC(=O)c3ccc(C)o3)cc2)n1 | 10 | 5 | 3 | 21 | -8 | 17
Cc1cc(Br)cn2c(Cc3ccsc3)c(-c3cccc(Cl)c3)nc12 | -10 | -13 | -12 | 19 | 12 | 14
Nc1nonc1-n1nnc(C(=O)N/N=C/c2cccc(Cl)c2)c1-c1cccs1 | -17 | 27 | 19 | 6 | 27 | 51*
Cc1ccc(NC(=O)c2ccc3c(c2)OCCO3)cc1C | 18 | -10 | -20 | 47 | -15 | 85*
COc1ccc2[nH]cc(C(=O)CN3CC(C)CC(C)C3)c2c1 (configuration not stated) | 5 | -10 | -3 | 2 | 4 | 6
CCOc1ccc2ccccc2c1C(=O)N1CCOCC1 | 20 | 11 | -3 | 14 | 4 | 21
Cc1ccc(C)c(NC(=S)NC(NC(=O)Cc2ccccc2)C(Cl)(Cl)Cl)c1 (configuration not stated) | 7 | 84* | 10 | 10 | 18 | -23
CCN(Cc1ccccc1)C(=O)c1cccc(S(=O)(=O)N2CCN(c3ccc(F)cc3)CC2)c1 | 4 | 18 | 6 | 17 | 17 | 15
CCCC(=O)n1nc(-c2ccc(Cl)cc2)nc1SC | -153 | -174 | 5 | -35 | -6 | -27
C=CCNC(=S)N/N=C(\C)c1ccccn1 | 11 | 75* | -19 | -42 | 20 | 108*
CC1(C)NC(=O)N(CC(=O)OCC(=O)Nc2sccc2C#N)C1=O | 8 | -11 | -5 | -6 | -12 | 4
CCOC(=O)c1ccc(NC(=O)c2c(NC(=O)CCC(=O)O)sc3c2CCCCC3)cc1 | 6 | -12 | 8 | 33 | -27 | 74*
COc1ccc(CNC(=O)C(c2ccncc2)N(C(=O)Cc2cccs2)c2ccccc2)cc1 (configuration not stated) | 16 | 4 | 13 | -22 | -8 | 0
CC(NC(=S)Nc1ccccc1Cl)C(c1cccs1)N1CCCC1 (configuration not stated) | 13 | 4 | -2 | -6 | 11 | 2
N=C(N)c1ccc(N=Nc2c(O)ccc3c2[nH]c2ccccc23)cc1 | -11 | 98* | 6 | -2 | 0 | -3
CC(CCc1ccccc1)NC(=O)COC(=O)c1cc(NS(=O)(=O)c2ccc(Cl)c([N+](=O)[O-])c2)ccc1O (configuration not stated) | 55* | 57* | 3 | 45 | 2 | -16
COCCCN(C(=O)c1ccc(N2CCCC2=O)cc1)c1c(N)n(Cc2ccccc2)c(=O)[nH]c1=O | 22 | -6 | 4 | -11 | -5 | -2
COc1cc([N+](=O)[O-])ccc1NC(=O)CC1SC(=Nc2ccc(F)cc2)N(CCC2=CCCCC2)C1=O (configuration not stated) | -10 | -12 | 7 | -1 | -7 | 60*
CC(NCC(O)COCCC12CC3CC(CC(C3)C1)C2)c1ccccc1 (configuration not stated) | 2 | 104* | -18 | 1 | 8 | -30
O=C(O)CCN1C(=O)/C(=C\c2ccncc2)SC1=S | 15 | 14 | 0 | 11 | 17 | 34
OCC[C@@H]1C[C@@H](O)[C@H](O)[C@@]2(Cc3ccccc3CO2)O1 | 27 | 3 | 1 | -24 | -2 | 6
COc1ccc(COC(=O)c2cc([N+](=O)[O-])ccc2N2CCOCC2)cc1F | 29 | -5 | -23 | 10 | 55* | 36
Cc1ccc(/C=C/c2nc3ccccc3s2)s1 | 22 | -26 | -28 | 76* | -1 | 86*
SMILES | HIF-2a block | Peg3 promoter | KKLEB cytotox | TROY signal inh | CF NFkB block | TWEAK Fn14 block
Cc1cccc(/C(N)=N/OC(=O)c2ccc3c(c2)OCO3)c1 | -214 | -66 | -15 | 43 | -4 | 63*
Cc1c(C(=O)NC2=NCCS2)oc2ccccc12 | -89 | -114 | 10 | -14 | -14 | 57*
CCOC(=O)C1(C(N)=O)OC1(c1ccc(Cl)cc1)c1ccccc1Cl (configuration not stated) | -1 | 69* | 10 | -9 | -9 | 21
O=C(CNC(=O)c1ccccc1Cl)c1ccccc1 | -210 | -216 | -4 | -33 | -12 | -16
Cc1cc(Nc2n[nH]c(N)c2C#N)ccc1F | -24 | -32 | 13 | -32 | -6 | -4
COCCCNC(=O)c1cc(-c2cccnc2)nc2ccccc12 | 6 | 8 | -26 | 57* | -13 | 30
Cc1ccc(-c2cnc3cc(C)nn3c2)cc1 | -86 | -81 | -8 | 18 | -12 | 74*
O=C(NOCc1ccccc1)c1ccccc1 | -124 | -127 | 2 | -9 | 5 | 40
COc1ccccc1CNc1ncc(-c2ccc(F)cc2)n1C | -39 | -37 | -6 | -3 | -25 | 20
O=C(/C=C/c1cccs1)Nc1nc(-c2ccccc2)cs1 | -469 | -215 | 8 | 32 | -78 | 41
CCOC(=O)C(Oc1ccc2c(-c3ccc(OC)cc3)cc(=O)oc2c1C)c1ccccc1 (configuration not stated) | 16 | 23 | -3 | 10 | 23 | 21
COc1cc2c(cc1N/C=C(\C#N)c1nc(-c3ccccc3)cs1)oc1ccccc12 | 12 | 61* | -18 | -27 | 1 | -22
Cc1ccc(S(=O)(=O)Nc2ccccc2C(N)=O)cc1 | 3 | 6 | -5 | -3 | 4 | -9
COc1ccc2[nH]c3c(c2c1)CCN1C(=O)C(CC(=O)NCCN2CCOCC2)C[C@H](C(=O)N2CCCCC2)[C@@]31CCc1ccccc1 (some centres not stated) | 6 | -13 | 4 | 3 | -18 | 7
Cc1ccc(C(C(=O)NC(C)(C)C)N(Cc2cccs2)C(=O)c2ccc3c(c2)OCCO3)cc1 (configuration not stated) | 15 | 28 | 8 | 24 | 15 | 24
C/C(=N\NC(=O)C1COc2ccccc2O1)c1ccccn1 (configuration not stated) | -33 | 51* | -10 | 6 | -4 | -51
C[C@H](NC(=O)c1nc[nH]c1C(=O)NCc1ccc(CNC(=O)OC(C)(C)C)cc1)C(=O)OCc1ccccc1 | 7 | 8 | 3 | 57* | 2 | -1
Cc1ccc(-c2nn(-c3cc(N4CCNCC4)ccc3[N+](=O)[O-])c(=O)c3ccccc23)cc1 | 17 | 102* | -28 | -4 | 14 | -17
CCc1ccc(Nc2nc(N3CCOCC3)nc(N3CCOCC3)n2)cc1 | 9 | 22 | -4 | 4 | -4 | -22
COC(=O)c1ccccc1NC(=O)Nc1ccc(C(=O)N2CCCC2)cc1 | 35 | 58* | 1 | 10 | -3 | 14
CC(C)CCN1C(=O)c2ccccc2C1C(=O)NCc1cccnc1 (configuration not stated) | 12 | 1 | 6 | -1 | -2 | -8
COc1ccc(OC)c(S(=O)(=O)N2CCC(C(=O)NC3CCCCC3)CC2)c1 | 3 | -17 | 4 | -9 | -8 | 8
Cn1c(N)c(C(=O)CSc2nn(-c3ccc(F)cc3)c(=S)s2)c(=O)n(C)c1=O | 3 | 22 | 6 | 47 | 10 | 60*
CCc1ccc2[nH]c(O)c(N=Nc3nc(-c4ccccc4)cs3)c2c1 | -19 | 1 | 5 | -10 | -18 | 4
